This is a sample that favours compounds with a hit; in the whole collection about 4.6% have one here.
PfHsp90 yeast 2 – reduces growth (ATP signal) of yeast expressing P. falciparum Hsp90; 310,000 tested, 0.32% active; inhibition, % at 9.4 µM; S. cerevisiae expressing PfHsp90, BacTiter-Glo ATP, 48 h; yeast lacking PDR1 and PDR3 efflux regulators;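 active means every replicate shows inhibition above about 80%, whatever the replicate mean, limit read from the data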
tim10-1 inh – tim10-1 yeast growth inhibition; inhibition, % at 20 µM; S. cerevisiae tim10-1 ts strain growth, BacTiter-Glo, 24 h; 330,000 tested, 2.2% active;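 active means inhibition of at least 40%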;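 further: mutant grown at 25 °C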
TIM10 inh – growth inhibitors of TIM10 yeast strain | S. cerevisiae TIM10 strain growth, BacTiter-Glo luminescence, 24 h | inhibition, % at 10 µM | 330,000 tested, 1.4% active;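 active means inhibition of 40% or more at the single tested concentration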;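 further: wild-type TIM10 isogenic control strain grown at permissive 25 °C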
tim23-1 inh – growth inhibitors of tim23-1 mutant yeast; S. cerevisiae tim23-1 growth, BacTiter-Glo luminescence, 24 h; inhibition, % at 20 µM; 330,000 tested, 1.3% active;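 active means growth inhibition of the mutant yeast at or above 50%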;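 further: temperature-sensitive mutant grown at 25 °C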
NLRP3 yeast inh – blocks the NALP3 inflammasome reconstituted in yeast. inhibition, % at 10 µM. Yeast reconstituted NLRP3/ASC/caspase-1, beta-gal luminescence, 24 h. AID 2825. 330,000 tested, 0.39% active;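 active means inhibition of 50% or more; inactive means inhibition below 50%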
SKKanGAS inh – SKKanGAS growth inhibition | inhibition, % at 7.5 µM | S. pyogenes SKKanGAS, kanamycin growth, BacTiter-Glo, 6 h | 300,000 tested, 1.3% active;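 active means mean replicate score, as percent of positive control median, at least 50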;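 further: strain carries kanamycin resistance gene driven by streptokinase promoter and grows in 40 µg/ml kanamycin; loss of luminescence reflects streptokinase promoter inhibition or plain growth inhibition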
tim23-1 confirm – tim23-1 yeast growth inhibition, confirmed; shares compounds with tim23-1 inh; S. cerevisiae tim23-1 growth, BacTiter-Glo luminescence, 24 h; inhibition, % at 20 µM; 4,400 tested, 83% active; AID 463218;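 active means inhibition above about 39% in either of two replicate wells at 20 µM, limit read from the data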;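 further: temperature-sensitive tim23-1 mutant grown at 25 °C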
Hits are given with their value; 0 = inactive; ? = inconclusive; - = not tested or not shown.

SMILES	PfHsp90 yeast 2	tim10-1 inh	TIM10 inh	tim23-1 inh	NLRP3 yeast inh	SKKanGAS inh	tim23-1 confirm
COc1cc(-c2nc3cnccn3c2NC(C)(C)CC(C)(C)C)ccc1O	0	0	0	0	0	0	-
COc1ccc(-c2c(NC(=O)c3ccco3)oc3c(C)cccc3c2=O)cc1	0	0	0	50.6	0	0	42.8
Cc1cc(C)c(S(=O)(=O)c2ccccc2)c(OC(=O)c2c(F)cccc2F)n1	0	0	0	0	0	0	-
NCCOc1ccc(C23CC4CC(CC(C4)C2)C3)cc1	0	0	0	66	0	0	77
O=C(CNc1ccc2ccccc2c1)N/N=C/c1ccc(C(=O)O)cc1	0	0	0	0	0	0	-
O=C(O/N=C1/CCSc2ccccc21)c1ccc(F)cc1	0	0	0	0	0	-	-
O=C(Oc1ccc(Cl)c2cccnc12)c1ccco1	0	0	0	52	0	87	46
OC(COc1cccc2ccccc12)CN1CCN(c2cccc(Cl)c2)CC1 (stereo unspecified)	0	0	0	69.0	0	51.6	0
COc1ccc(-c2cc(-c3ccccc3O)[nH]n2)cc1	0	0	0	69	0	0	62
Cc1cccc(C2=NN(c3ccccc3)[C@H](CO)[C@H]2c2ccc(Cl)cc2)c1	0	0	0	51	-	-	0
COC(=O)/C=C/c1cccc([C@H]2[C@@H]3C=CC[C@@H](C)[C@@H]3C(=O)N2Cc2ccccc2)c1	0	0	0	51	-	-	0
COc1ccc2cc(CNCCOCCOCCNCc3ccc4cc(OC)ccc4c3)ccc2c1	0	-	-	-	-	-	-
CC(=O)NC(c1ccc(C)cc1)c1cc(Cl)c2cccnc2c1O (stereo unspecified)	115	0	0	62	0	98	68
Cc1cccc(Nc2cc(C)nc3ccccc23)c1	0	0	0	0	0	0	-
O=C(NCCCNC(=O)c1cnccn1)c1cccc(F)c1	0	0	0	0	0	0	-
COC(=O)n1c(=O)oc2ccc(S(=O)(=O)N3CCCCC3)cc21	0	0	0	0	0	0	-
COc1ccc(C(=O)Nc2ccccc2C(=O)Nc2cccc(C)n2)cc1	0	0	0	0	0	0	-
O=C(CSc1ccc2nnc(-c3ccccn3)n2n1)Nc1cccc(F)c1	0	0	0	0	0	0	-
COc1cc(CCc2ccccc2)c(C(=O)O)c(O)c1C/C=C(/C)CCC=C(C)C	0	0	0	74.6	-	-	0
O=C(Nc1ccc(F)c(Cl)c1)C1CC2CCC1C2 (stereo unspecified)	0	0	0	61	0	0	68
O=C(CCCN1C(=O)/C(=C/c2cccc(Br)c2)SC1=S)Nc1cccnc1	0	0	0	0	0	0	-
Cc1nc2c(c(=O)c3ccccc3n2C)c(=O)n1C1CCCCCC1	0	0	0	0	0	0	-
Cn1nnnc1Sc1ncnc2scc(-c3ccc(C(F)(F)F)cc3)c12	0	0	0	56.0	0	-	0
CN(C)c1cc[n+](CC(=O)N2CCCc3ccccc32)cc1	0	0	0	0	0	0	-
CCC(O)(c1ccc(OC)cc1)C(CN1CCOCC1)c1ccccc1 (stereo unspecified)	0	0	0	0	0	-	-
SMILES	PfHsp90 yeast 2	tim10-1 inh	TIM10 inh	tim23-1 inh	NLRP3 yeast inh	SKKanGAS inh	tim23-1 confirm
Cc1nn(-c2ccccc2)c(OC(=O)c2cccs2)c1S(=O)(=O)c1ccccc1	0	0	0	58.2	0	0	51.3
COc1ccc(C)cc1NC(=O)c1nn(-c2ccccc2)cc1OC	0	0	0	55	0	0	68
C[C@@H]1CC=C[C@@H]2[C@H]1C(=O)N(Cc1ccccc1)[C@H]2c1ccccc1Br	0	0	0	52	-	-	0
Cc1nnc2n(Cc3ccccc3)c(=O)c3c4c(sc3n12)COC(C(C)C)C4 (stereo unspecified)	0	0	0	55	0	0	0
COc1ccc(-c2oc3ccccc3c2C#CC(C)(C)O)cc1	0	0	0	52.3	0	-	37.5
C=CCNC(=S)N/N=C(\C)c1ccccn1	0	0	0	61	0	81	51
CCOC(=O)c1c(CN(C)C)n(C)c2c(O)c(N=NC(N)=O)c3ccc(Br)cc3c12	0	0	0	54.2	0	0	0
O=C(Nc1ccc(-c2cn3c(n2)SCC3)cc1)c1ccco1	0	0	0	51	0	0	44
OC[C@@H]1[C@@H](c2ccccc2)C(c2cccc(Cl)c2)=NN1c1ccccc1	0	0	0	52	-	-	47
CC1=C(C#N)C(c2ccccc2)C2=C(N1)c1ccccc1C2=O (stereo unspecified)	0	0	0	0	0	0	-
Cc1cc(-c2nn(-c3ccccc3F)cc2CN(C)CC(O)CO)c(C)s1 (stereo unspecified)	0	0	0	0	0	0	-
O=C(Nc1ccc(C(=O)N2CCCc3ccccc32)cc1)c1cccs1	0	0	0	52	0	0	44
O=C(NCCN1CCCC1)c1ccc(Cl)cc1Cl	0	0	0	0	0	0	-
O=C(OCc1c(-c2ccccc2)ncc2ccccc12)c1ccco1	0	0	0	55.0	0	-	0
COc1ccc(-c2nc(-c3cccc(C)c3)nc(N3CCN(C)CC3)c2C#N)cc1	0	0	0	59	0	0	44
CN(C)c1ccc(/C=N/NC(=O)c2ccc3c(c2)OCCO3)cc1	0	0	0	58	0	?	0
Cc1cc(C(=O)C(C(c2ccccc2)N2CCOCC2)N2CCOCC2)ccc1Cl (stereo unspecified)	0	-	-	-	-	-	-
Fc1ccc(Nc2nc(NCc3ccco3)c3ccccc3n2)cc1	0	0	0	97.9	0	0	0
O=C(NCCc1ccccc1)C1CCCN1S(=O)(=O)c1ccccc1 (stereo unspecified)	0	0	0	0	0	0	-
Cn1nnnc1Sc1ncnc2scc(-c3cc4ccccc4o3)c12	0	0	0	70.8	0	-	38.5
COc1ccccc1-c1ccc(Nc2cccc(C(F)(F)F)c2)nn1	0	0	0	0	0	0	-
CN(C(=O)c1ccco1)c1nnc(C23CC4CC(CC(C4)C2)C3)s1	0	0	0	55	0	0	59
Cc1ccc(C(C)C)c(OCCNC(=S)Nc2cccc3ccccc23)c1	0	0	0	0	0	0	-
O=[N+]([O-])/C(C(Cl)=C(Cl)Cl)=C(\Nc1ccc(F)cc1)n1cncn1	-	0	0	75	0	0	0
CC(C)NC(=O)c1ccc(-c2ccccc2C(F)(F)F)o1	0	0	0	0	0	0	-
COc1ccc2c(c1)-c1nc(NC(=O)c3cccs3)sc1CC2	0	0	0	53.4	0	0	48.5
CCOc1ccc(N2C(=O)/C(=C/c3ccccn3)SC2=S)cc1	-	0	0	0	0	0	-
COC(=O)c1cc(-c2ccc(OC)c(OC)c2)c2c(=O)[nH]c(=O)n(C)c2n1	0	0	0	0	0	0	-
COc1ccc(OC)c(S(=O)(=O)n2nnc3cc(Cl)ccc32)c1	0	0	0	0	0	0	-
CC(C)Oc1cc(O)c2c(=O)c(-c3ccc(O)cc3)coc2c1	0	0	0	57	0	0	61

Assay outcomes deposited in PubChem by several laboratories.
